Laboratory results as given in the supplement of paper PMC4466140.

Key:
Assay in all cases: SPOT peptide array binding signal intensity (averaged, normalized) (arbitrary units (background-subtracted, floor 0; scale differs between SH3 domains)); higher = stronger binding of the SH3 domain to the peptide
CaNbp2 = biological target: CaNbp2
Outline: (§1)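 GST-fused SH3 domains from four yeast species were expressed in E. coli BL21(DE3), purified on glutathione Sepharose and incubated at 10 μg/ml overnight at 4°C in TBS-based blocking buffer on cellulose membranes carrying synthetic 15-mer peptides, with cysteines replaced by serines. Bound protein was detected with anti-GST antibody, an HRP anti-mouse secondary and luminol, then imaged and quantified with Genespotter. Binding signal is the normalized, background-subtracted spot intensity averaged over replicates, in arbitrary units that differ between domains.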

CaRvs167 = biological target: CaRvs167
Outline: as §1

CaRvs167-3 = biological target: CaRvs167-3
Outline: as §1

CaSho1 = biological target: CaSho1
Outline: as §1

CaSla1-D1-D2 = biological target: CaSla1-D1-D2
Outline: as §1

CaSla1-D3 = biological target: CaSla1-D3
Outline: as §1

ScAbp1 = biological target: ScAbp1
Outline: as §1

ScBbc1 = biological target: ScBbc1
Outline: as §1

ScBem1-D1 = biological target: ScBem1-D1
Outline: as §1

ScBzz1-D1 = biological target: ScBzz1-D1
Outline: as §1

ScBzz1-D2 = biological target: ScBzz1-D2
Outline: as §1

ScCyk3 = biological target: ScCyk3
Outline: as §1

ScFus1 = biological target: ScFus1
Outline: as §1

ScHof1 = biological target: ScHof1
Outline: as §1

ScHse1 = biological target: ScHse1
Outline: as §1

ScLsb1 = biological target: ScLsb1
Outline: as §1

ScLsb2 = biological target: ScLsb2
Outline: as §1

ScLsb3 = biological target: ScLsb3
Outline: as §1

ScLsb4 = biological target: ScLsb4
Outline: as §1

ScMyo3 = biological target: ScMyo3
Outline: as §1

ScMyo5 = biological target: ScMyo5
Outline: as §1

ScNbp2 = biological target: ScNbp2
Outline: as §1

ScPex13 = biological target: ScPex13
Outline: as §1

ScRvs167 = biological target: ScRvs167
Outline: as §1

ScSho1 = biological target: ScSho1
Outline: as §1

ScSla1-D1-D2 = biological target: ScSla1-D1-D2
Outline: as §1

ScSla1-D3 = biological target: ScSla1-D3
Outline: as §1

SpAbp1-D1 = biological target: SpAbp1-D1
Outline: as §1

SpBbc1 = biological target: SpBbc1
Outline: as §1

SpBzz1-D1 = biological target: SpBzz1-D1
Outline: as §1

SpBzz1-D2 = biological target: SpBzz1-D2
Outline: as §1

SpCyk3 = biological target: SpCyk3
Outline: as §1

SpHof1 = biological target: SpHof1
Outline: as §1

SpHof1-2 = biological target: SpHof1-2
Outline: as §1

SpHof1-3 = biological target: SpHof1-3
Outline: as §1

SpHse1 = biological target: SpHse1
Outline: as §1

SpLsb1 = biological target: SpLsb1
Outline: as §1

SpLsb4 = biological target: SpLsb4
Outline: as §1

SpMyo1 = biological target: SpMyo1
Outline: as §1

SpNbp2 = biological target: SpNbp2
Outline: as §1

SpPex13 = biological target: SpPex13
Outline: as §1

SpRvs167 = biological target: SpRvs167
Outline: as §1

SpSla1-D1-D2 = biological target: SpSla1-D1-D2
Outline: as §1

SpSla1-D3 = biological target: SpSla1-D3
Outline: as §1

AgAbp1 = biological target: AgAbp1
Outline: as §1

AgBbc1 = biological target: AgBbc1
Outline: as §1

AgBem1-D1 = biological target: AgBem1-D1
Outline: as §1

AgBzz1-D1 = biological target: AgBzz1-D1
Outline: as §1

AgBzz1-D2 = biological target: AgBzz1-D2
Outline: as §1

AgCyk3 = biological target: AgCyk3
Outline: as §1

AgFus1 = biological target: AgFus1
Outline: as §1

AgHof1 = biological target: AgHof1
Outline: as §1

AgHse1 = biological target: AgHse1
Outline: as §1

AgLsb1 = biological target: AgLsb1
Outline: as §1

AgLsb4 = biological target: AgLsb4
Outline: as §1

AgMyo5 = biological target: AgMyo5
Outline: as §1

AgNbp2 = biological target: AgNbp2
Outline: as §1

AgRvs167 = biological target: AgRvs167
Outline: as §1

AgSho1 = biological target: AgSho1
Outline: as §1

AgSla1-D1-D2 = biological target: AgSla1-D1-D2
Outline: as §1

AgSla1-D3 = biological target: AgSla1-D3
Outline: as §1

CaAbp1-D1 = biological target: CaAbp1-D1
Outline: as §1

CaAbp1-D2 = biological target: CaAbp1-D2
Outline: as §1

CaBbc1 = biological target: CaBbc1
Outline: as §1

CaBem1-D1 = biological target: CaBem1-D1
Outline: as §1

CaBzz1-D1 = biological target: CaBzz1-D1
Outline: as §1

CaBzz1-D2 = biological target: CaBzz1-D2
Outline: as §1

CaCyk3 = biological target: CaCyk3
Outline: as §1

CaFus1 = biological target: CaFus1
Outline: as §1

CaHof1 = biological target: CaHof1
Outline: as §1

CaHse1 = biological target: CaHse1
Outline: as §1

CaLsb1 = biological target: CaLsb1
Outline: as §1

CaLsb4 = biological target: CaLsb4
Outline: as §1

CaMyo5 = biological target: CaMyo5
Outline: as §1

Binder: MPAPPPPPPPPPGAF
- SPOT peptide array binding signal intensity (CaNbp2): 29
- SPOT peptide array binding signal intensity (CaRvs167): ≤ 0
- SPOT peptide array binding signal intensity (CaRvs167-3): 2.75
- SPOT peptide array binding signal intensity (CaSho1): 13.8
- SPOT peptide array binding signal intensity (CaSla1-D1-D2): ≤ 0
- SPOT peptide array binding signal intensity (CaSla1-D3): ≤ 0
- SPOT peptide array binding signal intensity (ScAbp1): ≤ 0
- SPOT peptide array binding signal intensity (ScBbc1): ≤ 0
- SPOT peptide array binding signal intensity (ScBem1-D1): ≤ 0
- SPOT peptide array binding signal intensity (ScBzz1-D1): 27.5
- SPOT peptide array binding signal intensity (ScBzz1-D2): ≤ 0
- SPOT peptide array binding signal intensity (ScCyk3): ≤ 0
- SPOT peptide array binding signal intensity (ScFus1): ≤ 0
- SPOT peptide array binding signal intensity (ScHof1): ≤ 0
- SPOT peptide array binding signal intensity (ScHse1): 4.25
- SPOT peptide array binding signal intensity (ScLsb1): ≤ 0
- SPOT peptide array binding signal intensity (ScLsb2): ≤ 0
- SPOT peptide array binding signal intensity (ScLsb3): ≤ 0
- SPOT peptide array binding signal intensity (ScLsb4): ≤ 0
- SPOT peptide array binding signal intensity (ScMyo3): 1010
- SPOT peptide array binding signal intensity (ScMyo5): 634
- SPOT peptide array binding signal intensity (ScNbp2): ≤ 0
- SPOT peptide array binding signal intensity (ScPex13): 71.9
- SPOT peptide array binding signal intensity (ScRvs167): ≤ 0
- SPOT peptide array binding signal intensity (ScSho1): 5.75
- SPOT peptide array binding signal intensity (ScSla1-D1-D2): ≤ 0
- SPOT peptide array binding signal intensity (ScSla1-D3): 0.125
- SPOT peptide array binding signal intensity (SpAbp1-D1): 7
- SPOT peptide array binding signal intensity (SpBbc1): ≤ 0
- SPOT peptide array binding signal intensity (SpBzz1-D1): 1360
- SPOT peptide array binding signal intensity (SpBzz1-D2): 5.62
- SPOT peptide array binding signal intensity (SpCyk3): ≤ 0
- SPOT peptide array binding signal intensity (SpHof1): 0.5
- SPOT peptide array binding signal intensity (SpHof1-2): 7.75
- SPOT peptide array binding signal intensity (SpHof1-3): 4.25
- SPOT peptide array binding signal intensity (SpHse1): 17.5
- SPOT peptide array binding signal intensity (SpLsb1): ≤ 0
- SPOT peptide array binding signal intensity (SpLsb4): ≤ 0
- SPOT peptide array binding signal intensity (SpMyo1): 521
- SPOT peptide array binding signal intensity (SpNbp2): ≤ 0
- SPOT peptide array binding signal intensity (SpPex13): ≤ 0
- SPOT peptide array binding signal intensity (SpRvs167): 43.4
- SPOT peptide array binding signal intensity (SpSla1-D1-D2): ≤ 0
- SPOT peptide array binding signal intensity (SpSla1-D3): ≤ 0

Binder: VPKEPAPAPPPEPDM
- SPOT peptide array binding signal intensity (AgAbp1): ≤ 0
- SPOT peptide array binding signal intensity (AgBbc1): 0.5
- SPOT peptide array binding signal intensity (AgBem1-D1): ≤ 0
- SPOT peptide array binding signal intensity (AgBzz1-D1): ≤ 0
- SPOT peptide array binding signal intensity (AgBzz1-D2): 7
- SPOT peptide array binding signal intensity (AgCyk3): ≤ 0
- SPOT peptide array binding signal intensity (AgFus1): 4.75
- SPOT peptide array binding signal intensity (AgHof1): 3.88
- SPOT peptide array binding signal intensity (AgHse1): 8
- SPOT peptide array binding signal intensity (AgLsb1): ≤ 0
- SPOT peptide array binding signal intensity (AgLsb4): ≤ 0
- SPOT peptide array binding signal intensity (AgMyo5): 520
- SPOT peptide array binding signal intensity (AgNbp2): 12
- SPOT peptide array binding signal intensity (AgRvs167): 0.167
- SPOT peptide array binding signal intensity (AgSho1): 3.75
- SPOT peptide array binding signal intensity (AgSla1-D1-D2): ≤ 0
- SPOT peptide array binding signal intensity (AgSla1-D3): 0.75
- SPOT peptide array binding signal intensity (CaAbp1-D1): ≤ 0
- SPOT peptide array binding signal intensity (CaAbp1-D2): ≤ 0
- SPOT peptide array binding signal intensity (CaBbc1): ≤ 0
- SPOT peptide array binding signal intensity (CaBem1-D1): 1.5
- SPOT peptide array binding signal intensity (CaBzz1-D1): 42.8
- SPOT peptide array binding signal intensity (CaBzz1-D2): 2.75
- SPOT peptide array binding signal intensity (CaCyk3): ≤ 0
- SPOT peptide array binding signal intensity (CaFus1): 39
- SPOT peptide array binding signal intensity (CaHof1): ≤ 0
- SPOT peptide array binding signal intensity (CaHse1): 2.12
- SPOT peptide array binding signal intensity (CaLsb1): ≤ 0
- SPOT peptide array binding signal intensity (CaLsb4): ≤ 0
- SPOT peptide array binding signal intensity (CaMyo5): 180
- SPOT peptide array binding signal intensity (CaNbp2): 37
- SPOT peptide array binding signal intensity (CaRvs167): ≤ 0
- SPOT peptide array binding signal intensity (CaRvs167-3): 3.25
- SPOT peptide array binding signal intensity (CaSho1): 3.5
- SPOT peptide array binding signal intensity (CaSla1-D1-D2): 9
- SPOT peptide array binding signal intensity (CaSla1-D3): ≤ 0
- SPOT peptide array binding signal intensity (ScAbp1): ≤ 0
- SPOT peptide array binding signal intensity (ScBbc1): ≤ 0
- SPOT peptide array binding signal intensity (ScBem1-D1): ≤ 0
- SPOT peptide array binding signal intensity (ScBzz1-D1): ≤ 0
- SPOT peptide array binding signal intensity (ScBzz1-D2): 21
- SPOT peptide array binding signal intensity (ScCyk3): ≤ 0
- SPOT peptide array binding signal intensity (ScFus1): ≤ 0
- SPOT peptide array binding signal intensity (ScHof1): ≤ 0
- SPOT peptide array binding signal intensity (ScHse1): 7.25
- SPOT peptide array binding signal intensity (ScLsb1): ≤ 0
- SPOT peptide array binding signal intensity (ScLsb2): ≤ 0
- SPOT peptide array binding signal intensity (ScLsb3): ≤ 0
- SPOT peptide array binding signal intensity (ScLsb4): ≤ 0
- SPOT peptide array binding signal intensity (ScMyo3): 1170
- SPOT peptide array binding signal intensity (ScMyo5): 779
- SPOT peptide array binding signal intensity (ScNbp2): 10.5
- SPOT peptide array binding signal intensity (ScPex13): ≤ 0
- SPOT peptide array binding signal intensity (ScRvs167): ≤ 0
- SPOT peptide array binding signal intensity (ScSho1): ≤ 0
- SPOT peptide array binding signal intensity (ScSla1-D1-D2): 3.5
- SPOT peptide array binding signal intensity (ScSla1-D3): 6.5
- SPOT peptide array binding signal intensity (SpAbp1-D1): ≤ 0
- SPOT peptide array binding signal intensity (SpBbc1): 1.12
- SPOT peptide array binding signal intensity (SpBzz1-D1): ≤ 0
